# Data: PubChem BioAssay AID1310 (The Scripps Research Institute Molecular Screening Center, 2008)
# This is one part of the list. Activity calls are given as the source filed them.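 The calls were made as follows: active = inhibition above the mean of solvent-only control wells plus 3 SD, set per campaign (cut at about 25% in these data); inactive = the rest.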
# Assay: STAT3 reporter inhibition by STAT1 hits, counter-screen for STAT1 inhibitor project, U3A cells, luciferase, luminescence, triplicate (AID 1310);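 also: 0% = IL-6 plus DMSO and 100% = IL-6 plus nifuroxazide control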
# Conditions: IL-6 STAT3 luciferase reporter, at 5.7 µM, active compounds read high, cells lacking STAT1
row,Compound,inhibition
1,O=C(CCl)N(Cc1cccc([N+](=O)[O-])c1)c1cccc(Cl)c1,47% (active)
2,CCOC(=O)C(=CNc1cccc(C)n1)C(=O)OCC,9.3% (inactive)
3,CCOC(=O)N1CCN(C(=O)C2CCN(c3ncnc4c3sc3cccc(F)c34)CC2)CC1,4.65% (inactive)
4,COc1ccc(C2CC(c3cccs3)=NN2c2nc(C)c(C(C)=O)s2)cc1OC (stereo not given),13.4% (inactive)
5,Cc1ccc(C2=Nc3c(ccc4ccccc34)C(c3ccncc3)=NN2)cc1,-38.9% (inactive)
6,CCOC(=O)N1CCN(C(=O)CSc2nnc(-c3c[nH]c4ccccc34)n2CCOC)CC1,-4.2% (inactive)
7,COC(=O)C1=CN(Cc2ccc(OC)c(OC)c2)C=C(C(=O)OC)C1c1cccs1,-3.35% (inactive)
8,NS(=O)(=O)c1cccc(NC(=O)CSc2nc3ccccc3n2-c2ccccc2)c1,-2.95% (inactive)
9,C[C@@H]1C[C@@H]2O[C@H]2/C=C\C=C\C(=O)Cc2c(Cl)c(O)cc(O)c2C(=O)O1,70% (active)
10,COc1ccc(C(=O)Nc2ccccc2C(=O)N/N=C/c2ccccc2OC)cc1,-7.2% (inactive)
